Source: PubChem BioAssay (Tox21)
Records with an inconclusive call do not appear. Entries that show only a call come without a potency. Activity calls are given as the source filed them. Unless noted, calls come from the whole dose curve; as a rule, active = well fitted curve in the direction sought with a large enough effect in the repeat runs; inconclusive = weak or mixed curves; inactive = no such curve, though single readings can be large; an effect the other way counts as inactive or inconclusive.

Key:
[1] = qHTS assay to test for compound auto fluorescence at 535 nm (green) in HEK293 cells (AID 720680)
[2] = qHTS assay to test for compound auto fluorescence at 460 nm (blue) in HEK293 cell free culture (AID 720681)
Outline: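 Compounds were added to cell-free DMEM with 10% FBS and fluorescence read directly. The blue channel used 405 nm excitation and 460 nm emission, with triamterene as the reference fluorophore.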

[3] = qHTS assay to test for compound auto fluorescence at 535 nm (green) in HEK293 cell free culture (AID 720682)
Outline: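 No cells present: wells hold DMEM supplemented with 10% FBS, into which compound or vehicle is pinned. Green emission is then recorded (485 nm excitation, 535 nm emission) and scaled to fluorescein.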

[4] = qHTS assay to test for compound auto fluorescence at 590 nm (red) in HEK293 cell free culture (AID 720683)
Outline: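 Cell-free wells of DMEM with 10% FBS received compound, and intrinsic fluorescence was read at excitation/emission 540/590 nm. Values expressed as equivalence to Rose Bengal sodium.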

[5] = qHTS assay to test for compound auto fluorescence at 460 nm (blue) in HepG2 cell free culture (AID 720685)
Outline: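 Cell-free plates of MEM plus 10% FBS received 23 nL compound or DMSO vehicle; blue-channel (405/460 nm) intensity scored against triamterene as reference fluorophore.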

[6] = qHTS assay to test for compound auto fluorescence at 535 nm (green) in HepG2 cell free culture (AID 720686)
[7] = qHTS assay to test for compound auto fluorescence at 460 nm (blue) in HepG2 cells (AID 720687)
Outline: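 HepG2 cells in MEM with 10% FBS, attached overnight at 37 C, were exposed to compound or DMSO for 1 hr at 37 C, 5% CO2. Blue fluorescence was read at 405/460 nm, with triamterene as reference fluorophore.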

[8] = qHTS assay to identify small molecule antagonists of the glucocorticoid receptor (GR) signaling pathway - cell viability counter screen (AID 720693); note: nearly all actives have a fitted effect of over 55% in size
[9] = qHTS assay for identifying genotoxic compounds that show differential cytotoxicity against isogenic chicken DT40 cell lines with known DNA damage response pathways - wild type cell line (AID 743012); note: nearly all actives have a fitted effect of over 60% in size; note: potency is the fitted concentration of half-maximal effect
Outline: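 Cytotoxicity in repair-proficient parental chicken DT40 cells serves as the comparator for Rad54/Ku70- and Rev3-deficient lines. Cells were exposed to compounds for 40 h at 37 C/5% CO2, and ATP-based luminescence (CellTiter-Glo) measured viability.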

[10] = qHTS assay for identifying genotoxic compounds that show differential cytotoxicity against isogenic chicken DT40 cell lines with known DNA damage response pathways - Rev3 mutant cell line (AID 743014); note: nearly all actives have a fitted effect of over 55% in size; note: potency is the fitted concentration of half-maximal effect
[11] = qHTS assay for identifying genotoxic compounds that show differential cytotoxicity against isogenic chicken DT40 cell lines with known DNA damage response pathways - Rad54/Ku70 mutant cell line (AID 743015); note: nearly all actives have a fitted effect of over 60% in size; note: potency is the fitted concentration of half-maximal effect
[12] = qHTS assay to identify small molecule antagonists of the androgen receptor (AR) signaling pathway - cell viability counter screen (AID 743033; note: nearly all actives have a fitted effect of over 45% in size)
[13] = qHTS assay to identify small molecule antagonists of the androgen receptor (AR) signaling pathway using the MDA cell line - cell viability counter screen (AID 743041; note: nearly all actives have a fitted effect of over 45% in size)
Outline: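 Cytotoxicity counter screen: MDA-kb2 AR-luc cells, compound + R1881, 16 h, 37C, 0% CO2; CellTiter-Fluor added at 15.5 h, fluorescence read after 30 min.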

[14] = qHTS assay to test for compound auto fluorescence at 590 nm (red) in HepG2 cell free culture (AID 720684)
Outline: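 Rose Bengal sodium served as the reference for red signal. Test compounds were dispensed into serum-containing MEM (10% FBS) without cells, and plates were read at 540/590 nm.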

[15] = biological target: Glucocorticoid receptor (Homo sapiens) (UniProt P04150); test: qHTS assay to identify small molecule agonists of the glucocorticoid receptor (GR) signaling pathway (AID 720691; active = well fitted activation curve with a large enough effect in the signal ratio in the repeat runs, not every such curve was filed as active; the % refers to the signal ratio)
Outline: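 Steps: seed GR-bla HeLa cells, incubate 4 h at 37 C/5% CO2; pin-transfer DMSO-dissolved compounds; incubate 18 h at 37 C; add LiveBLAzer B/G FRET substrate; after 2 h at room temperature, measure fluorescence.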

[16] = biological target: Glucocorticoid receptor (Homo sapiens) (UniProt P04150); test: qHTS assay to identify small molecule antagonists of the glucocorticoid receptor (GR) signaling pathway (AID 720692; active = well fitted inhibition curve with a large enough effect in the signal ratio in the repeat runs, not every such curve was filed as active; the % refers to the signal ratio)
Outline: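 Antagonism was scored as loss of dexamethasone-driven (5 nM final) reporter signal in HeLa cells bearing a glucocorticoid response element–beta-lactamase construct, after 18 h compound exposure at 37 C and 2 h FRET substrate loading.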

[17] = biological target: Androgen receptor (Homo sapiens) (UniProt P10275); test: qHTS assay to identify small molecule agonists of the androgen receptor (AR) signaling pathway (AID 743036; active = well fitted activation curve with a large enough effect in the signal ratio in the repeat runs, with a control signal flat, not every such curve was filed as active; the % refers to the signal ratio)
Outline: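 Quantitative HTS of the Tox21 10K library in HEK293 cells bearing a stably integrated UAS-controlled beta-lactamase reporter. Compound exposure lasted 16 h at 37C. Reporter activity was detected by FRET substrate fluorescence after 2 h at room temperature.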

[18] = biological target: Androgen receptor (Homo sapiens) (UniProt P10275); test: qHTS assay to identify small molecule agonists of the androgen receptor (AR) signaling pathway using the MDA cell line (AID 743040; note: nearly all actives have a fitted effect of over 20% in size); conditions: MDA-kb2 AR-luc cells, MMTV luciferase, 16 h; activity change: at 70.3 µM (top of the series), stronger effect = higher value
Outline: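 Luciferase read-out, ONE-Glo, 30 min RT. Cells: MDA-kb2 AR-luc, MMTV promoter with AR and GR response elements. Compound exposure 16 h, 37C, 0% CO2, after 5 h pre-incubation. qHTS agonist mode.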

[19] = biological target: Androgen receptor (Homo sapiens) (UniProt P10275); test: qHTS assay to identify small molecule antagonists of the androgen receptor (AR) signaling pathway using the MDA cell line (AID 743042; note: nearly all actives have a fitted effect of over 55% in size)
Outline: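 MDA-kb2 breast carcinoma cells carrying MMTV-luciferase (AR/GR responsive) were co-treated with compounds and the agonist R1881 for 16 h at 37C. Inhibition read as ONE-Glo luminescence; CellTiter-Fluor fluorescence measured in parallel for cytotoxicity.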

[20] = biological target: Androgen receptor (Homo sapiens) (UniProt P10275); test: qHTS assay to identify small molecule antagonists of the androgen receptor (AR) signaling pathway (AID 743035; active = well fitted inhibition curve with a large enough effect in the signal ratio in the repeat runs, not every such curve was filed as active; the % refers to the signal ratio)
Outline: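 Steps: seed AR-UAS-bla GripTite HEK293 cells, incubate 4 h at 37C; pin in test compound, then add agonist R1881; incubate 16 h at 37C; add LiveBLAzer B/G FRET substrate, 2 h at room temperature; read fluorescence.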

Sequence of Androgen receptor (Homo sapiens) (P10275 whole entry, looked up): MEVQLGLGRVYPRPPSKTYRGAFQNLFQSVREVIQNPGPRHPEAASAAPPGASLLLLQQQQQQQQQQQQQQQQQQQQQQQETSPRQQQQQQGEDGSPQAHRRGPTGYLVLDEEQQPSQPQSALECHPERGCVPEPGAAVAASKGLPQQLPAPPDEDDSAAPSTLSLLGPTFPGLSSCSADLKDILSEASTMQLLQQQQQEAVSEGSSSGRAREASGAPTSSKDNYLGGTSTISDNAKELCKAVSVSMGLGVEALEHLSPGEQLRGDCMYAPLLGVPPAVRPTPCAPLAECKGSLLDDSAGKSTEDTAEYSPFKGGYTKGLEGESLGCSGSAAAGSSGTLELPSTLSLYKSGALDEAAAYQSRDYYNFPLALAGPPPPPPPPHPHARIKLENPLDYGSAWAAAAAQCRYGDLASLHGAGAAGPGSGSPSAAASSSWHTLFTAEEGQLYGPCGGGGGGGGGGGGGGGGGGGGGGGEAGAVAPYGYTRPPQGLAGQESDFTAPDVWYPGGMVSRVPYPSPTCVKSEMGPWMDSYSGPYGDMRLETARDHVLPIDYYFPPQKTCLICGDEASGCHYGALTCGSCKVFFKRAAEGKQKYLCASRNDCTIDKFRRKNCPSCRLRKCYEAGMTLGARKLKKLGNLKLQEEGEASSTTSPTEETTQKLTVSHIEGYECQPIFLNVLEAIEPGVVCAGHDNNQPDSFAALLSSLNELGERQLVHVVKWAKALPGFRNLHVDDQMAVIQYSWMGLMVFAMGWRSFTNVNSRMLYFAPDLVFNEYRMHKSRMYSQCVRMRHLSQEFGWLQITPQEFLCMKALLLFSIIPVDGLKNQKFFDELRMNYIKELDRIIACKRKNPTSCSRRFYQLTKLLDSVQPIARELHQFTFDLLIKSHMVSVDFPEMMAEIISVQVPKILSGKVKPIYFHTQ
Sequence of Glucocorticoid receptor (Homo sapiens) (P04150 whole entry, looked up): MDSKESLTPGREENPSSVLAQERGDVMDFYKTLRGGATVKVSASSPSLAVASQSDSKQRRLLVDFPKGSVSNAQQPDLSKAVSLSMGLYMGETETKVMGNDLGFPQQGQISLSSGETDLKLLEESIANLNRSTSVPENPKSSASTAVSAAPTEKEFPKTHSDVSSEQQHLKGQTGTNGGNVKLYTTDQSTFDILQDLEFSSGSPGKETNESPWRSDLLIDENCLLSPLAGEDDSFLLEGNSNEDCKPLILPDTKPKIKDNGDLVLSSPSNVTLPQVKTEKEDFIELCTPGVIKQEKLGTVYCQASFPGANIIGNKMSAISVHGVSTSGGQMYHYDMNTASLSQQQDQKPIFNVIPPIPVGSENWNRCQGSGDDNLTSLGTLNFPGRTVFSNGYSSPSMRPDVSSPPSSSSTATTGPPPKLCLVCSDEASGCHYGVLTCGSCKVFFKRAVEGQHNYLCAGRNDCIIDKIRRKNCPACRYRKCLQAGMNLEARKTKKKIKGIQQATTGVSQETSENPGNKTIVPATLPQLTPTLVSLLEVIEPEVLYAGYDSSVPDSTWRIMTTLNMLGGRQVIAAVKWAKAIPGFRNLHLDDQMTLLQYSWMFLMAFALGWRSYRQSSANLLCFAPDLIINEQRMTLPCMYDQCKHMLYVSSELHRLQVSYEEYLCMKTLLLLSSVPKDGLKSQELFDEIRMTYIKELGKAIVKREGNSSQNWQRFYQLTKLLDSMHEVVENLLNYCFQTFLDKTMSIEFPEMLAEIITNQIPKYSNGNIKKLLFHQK

Compound	outcome [1]	outcome [2]	outcome [3]	outcome [4]	outcome [5]	outcome [6]	outcome [7]	Potency [8]	Potency [9]	Potency [10]	Potency [11]	Potency [12]	Potency [13]	outcome [14]	Potency [15]	Potency [16]	Potency [17]	Potency [18]	Potency [19]	Potency [20]
CC(C)(C#N)C(C)(C)C#N	inactive	inactive	inactive	inactive	inactive	inactive	inactive	inactive	inactive	inactive	inactive	inactive	inactive							
C[C@H]1O[C@H](OC2[C@@H](O)[C@@H](O)C(O)[C@H](O)[C@H]2O)[C@@H](N)C[C@@H]1N=C(N)C(=O)O (stereo not given in full)	inactive	inactive	inactive	inactive			inactive	inactive	inactive	inactive	inactive	inactive	inactive	inactive	inactive	inactive				
Cc1ccc2c(C)cccc2c1	inactive	inactive	inactive	inactive	inactive		inactive	inactive	inactive	inactive	inactive	inactive	inactive		inactive					
CCCCC#N	inactive	inactive	inactive	inactive	inactive	inactive	inactive	inactive	inactive	inactive		inactive	inactive							
CCCSP(=S)(OCC)Oc1ccc(SC)cc1 (stereo not given)	inactive	inactive	inactive	inactive			inactive	inactive	43.3 µM (active)	15.4 µM (active)	27.3 µM (active)	inactive	inactive	inactive						
CCCCOC(=O)CCC(=O)OCCCC	inactive	inactive	inactive	inactive	inactive	inactive	inactive	inactive	inactive	inactive	inactive	inactive	inactive							
CC(C)(c1ccccc1)c1cc(-n2nc3ccccc3n2)c(O)c(C(C)(C)c2ccccc2)c1		inactive	inactive	inactive	inactive	inactive	inactive	inactive	inactive	inactive	inactive	inactive	inactive	inactive	inactive	inactive				
OCCCl		inactive	inactive	inactive	inactive	inactive	inactive	inactive	inactive	inactive	inactive	inactive	inactive	inactive	inactive	inactive				
CCC1(CC)C(=O)NC(=O)NC1=O	inactive	inactive	inactive	inactive	inactive	inactive	inactive	inactive	inactive	inactive	inactive	inactive	inactive		inactive	inactive				
CC(C)(C)N(NC(=O)c1ccc(Cl)cc1)C(=O)c1ccccc1	inactive	inactive	inactive	inactive	inactive	inactive	inactive	inactive				inactive	inactive		inactive	inactive	inactive	inactive	inactive	
NC(=O)CF		inactive	inactive	inactive	inactive	inactive	inactive	inactive	inactive	inactive	inactive	inactive	inactive	inactive	inactive	inactive				
CCC1(CCC(C)C)C(=O)NC(=O)NC1=O	inactive	inactive	inactive	inactive	inactive		inactive		inactive	inactive	inactive	inactive	inactive					inactive	inactive	inactive
NCCc1cc(O)c(O)cc1O	inactive	inactive	inactive	inactive		inactive	inactive	inactive	23.7 µM (active)			inactive	inactive		inactive	inactive				
C[C@H]1[C@@H]2Cc3ccc(O)cc3[C@@]1(C)CCN2C		inactive	inactive	inactive		inactive	inactive	inactive				inactive	inactive	inactive	inactive	inactive				
CCCCC1C(=O)NC(=O)N(C2CCCCC2)C1=O (stereo not given)		inactive	inactive	inactive		inactive	inactive	inactive	inactive	inactive	inactive	inactive	inactive		inactive	inactive				
O=C(O)c1cc(Cl)ccc1Cl		inactive	inactive	inactive	inactive	inactive	inactive	inactive	inactive	inactive		inactive	inactive	inactive	inactive					
